Broadly, the inhibition is the relative decrease from the control value, in per cent.

For 19 molecules, growth inhibition, inhibition and outcome results are on record in PubChem BioAssay.

Unmarked numbers belong to inactive results. For some assays here: Measured potencies and affinities stand elsewhere. Activity calls are given as the source filed them. Unless noted, the rule behind the calls is not given here.

A short description of test [1]: antimalarial activity against Dd2 strain (AID 2302;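 active = growth inhibition above 50% at the single 2 µM test dose, taken to imply half-maximal potency below 2 µM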;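 note: 0% = DMSO untreated growth and 100% = chloroquine plus artemisinin killed control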). The following applies: P. falciparum Dd2 in RBCs, LDH growth readout, 72 h; at 2 µM; active compounds read high.
Test [2] can be described thus: HepG2 cytotoxicity, primary screen, cytotoxicity control for P. falciparum antimalarial project, cell-based, ATP luminescence (AID 2303;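 active = inhibition above 50%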;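 note: 0% = DMSO wells and 100% = digitonin-killed cells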). Conditions: HepG2 viability, 24-48 h, at 10 µM, active compounds read high.
The target of test [3] is L-lactate dehydrogenase (Plasmodium falciparum (isolate CDC / Honduras)) (UniProt Q27743). The experiment in a line: PfLDH activity inhibition – cell lysate, 3D7 strain, counter-screen for P. falciparum growth inhibition project (AID 2304).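 Note: 0% = vehicle and 100% = reference inhibitor.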 The following applies: P. falciparum 3D7 crude extract, LDH APAD/NBT absorbance; at 2 µM; active compounds read high. For orientation: A counterscreen serves to expose hits that act by an unwanted route or on another target.

A short description of test [4]: inhibition of 3D7 malaria parasite growth – strain 3D7 (AID 2306).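 Note: 0% = DMSO wells and 100% = chloroquine plus artemisinin control wells.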 Conditions: P. falciparum 3D7 erythrocytic growth, LDH absorbance, 72 h; at 2 µM; active compounds read high.
For test [5], the target named is Calcium-dependent protein kinase 1 (Plasmodium falciparum (isolate 3D7)) (UniProt P62344). The experiment in a line: PfCDPK1 kinase inhibitors, biochemical, TCAMS library (AID 1159585; cut-off not given, nearly all actives have IC50 up to about 0.98 µM;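 note: inhibitors leave more ATP so luminescence rises with inhibition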). Conditions: recombinant PfCDPK1, Kinase-Glo ATP depletion luminescence. (Kinase-Glo measures the ATP left after a reaction by luminescence.)
Test [6] deals with Plasmodium falciparum protein kinase 6 (PK6, PF3D7_1337100) (UniProt Q8IDW1). The experiment in a line: PfPK6 kinase inhibitors, biochemical, TCAMS library (AID 1159586). Conditions: recombinant PfPK6, Kinase-Glo ATP depletion luminescence.
Test [7] has as its target Protein kinase 7 (PK7), Plasmodium falciparum 3D7 (PF3D7_0213400) (UniProt Q7YTF7). The experiment in a line: inhibition of Plasmodium PK7 catalytic activity – biochemical, TCAMS antimalarial set, Kinase-Glo luminescence (AID 1159587). The following applies: recombinant PfPK7, Kinase-Glo ATP depletion luminescence.
Test [8] has as its target Calcium-dependent protein kinase 4 (Plasmodium falciparum (isolate 3D7)) (UniProt Q8IBS5). As to the kind of experiment: PfCDPK4 kinase inhibitors, biochemical, TCAMS library (AID 1159588; cut-off not given, nearly all actives have IC50 up to about 0.91 µM). The following applies: recombinant PfCDPK4, Kinase-Glo ATP depletion luminescence.

Sequence of Protein kinase 7 (PK7), Plasmodium falciparum 3D7 (PF3D7_0213400) (Q7YTF7 1-343): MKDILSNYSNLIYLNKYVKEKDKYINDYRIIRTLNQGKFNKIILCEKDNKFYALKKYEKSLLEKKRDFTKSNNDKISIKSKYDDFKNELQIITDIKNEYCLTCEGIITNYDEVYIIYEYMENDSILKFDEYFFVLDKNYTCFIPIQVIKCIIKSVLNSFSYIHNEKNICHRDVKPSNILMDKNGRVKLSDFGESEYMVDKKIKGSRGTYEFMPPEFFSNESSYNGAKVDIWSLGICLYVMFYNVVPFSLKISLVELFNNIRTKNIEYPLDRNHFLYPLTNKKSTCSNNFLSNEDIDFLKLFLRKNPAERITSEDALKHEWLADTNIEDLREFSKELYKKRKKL
Sequence of L-lactate dehydrogenase (Plasmodium falciparum (isolate CDC / Honduras)) (Q27743 whole entry, looked up): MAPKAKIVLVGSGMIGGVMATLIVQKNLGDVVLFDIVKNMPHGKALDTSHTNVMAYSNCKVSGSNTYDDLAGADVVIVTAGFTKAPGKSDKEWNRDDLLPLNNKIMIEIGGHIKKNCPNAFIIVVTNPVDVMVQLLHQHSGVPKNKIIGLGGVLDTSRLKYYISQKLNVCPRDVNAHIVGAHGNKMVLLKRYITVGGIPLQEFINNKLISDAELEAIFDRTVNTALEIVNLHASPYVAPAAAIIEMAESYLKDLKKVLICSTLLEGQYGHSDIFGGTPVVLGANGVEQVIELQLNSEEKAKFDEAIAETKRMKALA
Sequence of Calcium-dependent protein kinase 1 (Plasmodium falciparum (isolate 3D7)) (P62344 whole entry, looked up): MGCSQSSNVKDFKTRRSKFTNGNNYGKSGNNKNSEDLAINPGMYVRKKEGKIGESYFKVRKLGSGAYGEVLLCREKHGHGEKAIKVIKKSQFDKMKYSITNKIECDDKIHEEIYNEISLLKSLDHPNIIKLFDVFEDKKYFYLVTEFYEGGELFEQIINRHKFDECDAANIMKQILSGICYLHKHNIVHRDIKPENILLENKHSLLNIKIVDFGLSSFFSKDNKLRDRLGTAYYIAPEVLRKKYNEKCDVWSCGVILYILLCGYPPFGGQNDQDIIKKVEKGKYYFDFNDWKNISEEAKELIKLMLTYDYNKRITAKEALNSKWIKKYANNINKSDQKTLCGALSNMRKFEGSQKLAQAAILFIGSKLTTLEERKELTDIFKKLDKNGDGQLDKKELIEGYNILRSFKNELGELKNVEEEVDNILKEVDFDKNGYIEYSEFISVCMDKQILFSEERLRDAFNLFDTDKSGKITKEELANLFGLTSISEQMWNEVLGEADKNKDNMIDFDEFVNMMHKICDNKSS
Sequence of Plasmodium falciparum protein kinase 6 (PK6, PF3D7_1337100) (Q8IDW1 1-305): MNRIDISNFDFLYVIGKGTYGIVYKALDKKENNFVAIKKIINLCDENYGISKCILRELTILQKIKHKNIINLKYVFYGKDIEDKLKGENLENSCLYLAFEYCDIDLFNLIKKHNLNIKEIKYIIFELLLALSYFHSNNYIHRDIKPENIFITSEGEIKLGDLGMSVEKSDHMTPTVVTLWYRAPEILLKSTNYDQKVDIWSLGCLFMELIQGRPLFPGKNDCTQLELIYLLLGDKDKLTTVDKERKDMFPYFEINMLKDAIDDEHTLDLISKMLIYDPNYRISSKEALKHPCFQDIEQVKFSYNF
Sequence of Calcium-dependent protein kinase 4 (Plasmodium falciparum (isolate 3D7)) (Q8IBS5 whole entry, looked up): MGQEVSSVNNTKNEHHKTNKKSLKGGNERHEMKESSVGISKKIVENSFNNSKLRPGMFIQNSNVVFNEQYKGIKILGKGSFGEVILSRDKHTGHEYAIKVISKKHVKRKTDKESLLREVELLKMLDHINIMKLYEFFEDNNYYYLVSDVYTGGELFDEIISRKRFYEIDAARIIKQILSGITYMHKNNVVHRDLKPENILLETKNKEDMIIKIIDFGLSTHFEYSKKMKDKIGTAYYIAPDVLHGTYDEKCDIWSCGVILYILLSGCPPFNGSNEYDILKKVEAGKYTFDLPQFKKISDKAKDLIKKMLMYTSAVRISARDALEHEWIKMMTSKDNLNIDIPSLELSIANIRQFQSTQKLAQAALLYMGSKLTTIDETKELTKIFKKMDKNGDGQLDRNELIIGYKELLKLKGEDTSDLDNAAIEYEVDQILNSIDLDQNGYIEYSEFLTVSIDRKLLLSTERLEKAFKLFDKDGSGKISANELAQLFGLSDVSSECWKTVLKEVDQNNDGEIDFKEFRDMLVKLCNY

Turning to `COCCNC(=O)c1ccc(OC2CCN(CC(C)=Cc3ccccc3)CC2)c(Cl)c1`, the growth inhibition was 95% (active) in test [1] and 94% (active) in test [4]. The results for the inhibition in test [2] and in test [3] were 18% and 2%, respectively. Also, the result in test [5], in test [6], in test [7] and in test [8] was inactive.

In the case of `CC1(C)N=C(N)N=C(N)N1OCCSc1ccc(Cl)c(Cl)c1`, the values for the growth inhibition in test [1] and in test [4] were 95% (active) and 96% (active), respectively. In addition, the results for the inhibition in test [2] and in test [3] were 65% (active) and -1%, respectively. The outcome in test [5], in test [6], in test [7] and in test [8] was inactive.

With `Fc1ccc2nc(-c3cccc(-c4cccc(CN5CCN(c6cnccn6)CC5)c4)c3)[nH]c2c1`, the figures for the growth inhibition in test [1] and in test [4] were 35% and 93% (active), respectively. Besides, the inhibition in test [2] was 17%; in test [3], -2%. Besides, the result in test [5], in test [6], in test [7] and in test [8] was inactive.

In the case of `CN(C)CCN(C)Cc1ccc(-c2cccc(-c3nc4ccccc4[nH]3)c2)cc1`, the growth inhibition in test [1] was 78% (active); in test [4], 101% (active). In addition, the inhibition in test [2] is 46%; in test [3], -1%. Also, the outcome in test [5], in test [6], in test [7] and in test [8] was inactive.

Regarding `CN(C)Cc1cccc(-c2ccc(Nc3nccc(NCC(O)c4ccccc4)n3)cc2)c1` (configuration not stated), the growth inhibition in test [1] is 77% (active); in test [4] it was 100% (active). Also, the inhibition is 75% (active) in test [2] and 1% in test [3]. In addition, the outcome in test [5], in test [6], in test [7] and in test [8] was inactive.

For the molecule `CNc1ccc(CNCc2cccc(-c3ccc(-c4nc5ccccc5[nH]4)cc3)c2)cc1`, the figures for the growth inhibition in test [1] and in test [4] were 80% (active) and 102% (active), respectively. In addition, the inhibition was 18% in test [2] and -5% in test [3]. Besides, the result in test [5], in test [6], in test [7] and in test [8] was inactive.

For the molecule `O=C1CCCN1CCCNCc1cccc(-c2ccc(-c3nc4ccccc4[nH]3)s2)c1`, the growth inhibition in test [1] is 0%; in test [4] it was 97% (active). Besides, the results for the inhibition in test [2] and in test [3] were -6% and -3%, respectively. The result in test [5], in test [6], in test [7] and in test [8] was inactive.

On to `CN1CCC(N(Cc2ccc(-c3ccc(C(F)(F)F)cc3)cc2)C(=O)Cn2cc(Cc3cnn(C)c3)c(=O)nc2SCc2cccc(F)c2F)CC1`, for which the growth inhibition in test [1] was 91% (active); in test [4], 88% (active). The inhibition in test [2] was 68% (active); in test [3], 7%. The outcome in test [5], in test [6], in test [7] and in test [8] was inactive.

For the molecule `c1ccc(CN2CCC(NCc3ccc(-c4cccc(CNC5CCCC5)c4)cc3)CC2)cc1`, the growth inhibition is 100% (active) in test [1] and 101% (active) in test [4]. Moreover, the values for the inhibition in test [2] and in test [3] were 55% (active) and -8%, respectively. For the same molecule, the result in test [5], in test [6], in test [7] and in test [8] was inactive.

For the molecule `CC(=O)N1N=C(c2ccc(Cl)cc2)Sc2c1nc(-c1ccccc1)n2C(C)=O`, the growth inhibition in test [1] was 81% (active); in test [4] it was 105% (active). Further, the inhibition in test [2] is -3%; in test [3], 3%. Also, the result in test [5], in test [6], in test [7] and in test [8] was inactive.

With `COc1ccc(-c2cccc(NC(=O)c3ccc(C#N)cc3)c2)cc1CN1CCCN(C)CC1`, the growth inhibition in test [1] was 89% (active); in test [4], 101% (active). Besides, the inhibition in test [2] is 22%; in test [3], -3%. Besides, the result in test [5], in test [6], in test [7] and in test [8] was inactive.

Regarding `CCCCCC(C)C(C)c1cc(O)c2c(c1)OC(C)(C)CC2(O)c1ccnn1C` (configuration not stated), the growth inhibition was 95% (active) in test [1] and 98% (active) in test [4]. Moreover, the inhibition in test [2] was 20%; in test [3], 4%. The outcome in test [5], in test [6], in test [7] and in test [8] was inactive.

For the molecule `Clc1ccc(CCNCCCCCCNCCc2ccc3c(c2)OCO3)cc1`, the results for the growth inhibition in test [1] and in test [4] were 11% and 91% (active), respectively. Further, the inhibition in test [2] was 23%; in test [3], 7%. Also, the result in test [5], in test [6], in test [7] and in test [8] was inactive.

With `NC(N)=NCCCN(Cc1ccccc1)c1ccccc1`, the values for the growth inhibition in test [1] and in test [4] were 97% (active) and 100% (active), respectively. Moreover, the inhibition in test [2] was -13%; in test [3], -3%. Also, the result in test [5], in test [6], in test [7] and in test [8] was inactive.

On to `COc1ccc(C(=O)CCC(=O)N(Cc2ccc(-c3ccc(CNCc4cccnc4)cn3)cc2)C2CCN(Cc3ccccc3)CC2)cc1F`, for which the growth inhibition in test [1] was 26%; in test [4] it was 94% (active). For the same molecule, the inhibition in test [2] was 30%; in test [3] it was 3%. For the same molecule, the result in test [5], in test [6], in test [7] and in test [8] was inactive.

On to `CC[C@H](C)CNC(=O)c1cccc(-c2cccc(CN3CCC(N4CCCC4)CC3)c2)n1`, for which the growth inhibition is 86% (active) in test [1] and 101% (active) in test [4]. The inhibition was 9% in test [2] and 1% in test [3]. Besides, the result in test [5], in test [6], in test [7] and in test [8] was inactive.

In the case of `Cc1nnc2sc(-c3cccc(NC(=O)c4ccc(N5CCCCC5)c([N+](=O)[O-])c4)c3)nn12`, the growth inhibition in test [1] was 20%; in test [4], 87% (active). Besides, the inhibition is 3% in test [2] and -3% in test [3]. Besides, the result in test [5], in test [6], in test [7] and in test [8] was inactive.

As to `CCCC(CNCc1ccccc1)CNc1cc(=O)c2ccccc2[nH]1` (configuration not stated), the growth inhibition in test [1] is 21%; in test [4], 86% (active). For the same molecule, the inhibition was 2% in test [2] and 3% in test [3]. The outcome in test [5], in test [6], in test [7] and in test [8] was inactive.

In the case of `S=C(NCCCCCN1CCC(c2c[nH]c3ccccc23)CC1)Nc1cc(Cl)cc(Cl)c1`, the values for the growth inhibition in test [1] and in test [4] were 35% and 100% (active), respectively. Besides, the figures for the inhibition in test [2] and in test [3] were 25% and -4%, respectively. In addition, the outcome in test [5], in test [6], in test [7] and in test [8] was inactive.
